# Reference: PubChem BioAssay AID1159580 (chemical genetic matrix, 2015)
# In all, about 5,500 compounds went through this assay and about 2,000 (36%) were called active. Another 18% or so got no clear call; they are omitted. The list shows a part of the results. Unmarked numbers belong to inactive results. No stated cut-off is given here; in the data, active means normalized growth mostly below about 0.91 (no sharp cut-off); inconclusive means no clear call, values can overlap the other calls; inactive means mostly above about 0.92.
# Test: chemical genetic growth profiling, strain panel (AID 1159580);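 further: tested at 20 µM; growth read once vehicle control cultures reached saturation at 30 °C; 1 = growth at the plate median or of vehicle wells; lower values mean less growth of the strain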
# Details: S. cerevisiae deletion strains, growth OD
# [1] = locus YAL013W, strain DEP1, active compounds read low
# [2] = locus YAL040C, strain CLN3, active compounds read low
# [3] = locus YCL061C, strain MRC1 (second series), active compounds read low
# [4] = locus YDR363W, strain ESC2, active compounds read low
# [5] = locus YER002W, strain NOP16, active compounds read low
# [6] = locus YGR078C, strain PAC10, active compounds read low
# [7] = locus YMR307W, strain GAS1, active compounds read low
# [8] = locus YNL153C, strain GIM3, active compounds read low
# [9] = locus YNL197C, strain WHI3, active compounds read low
# [10] = locus YNL224C, strain SQS1, active compounds read low
# [11] = locus YOR083W, strain WHI5 (second series), active compounds read low
structure (smiles),measurement,setting,value
O=C(CCCN1CCC(O)(c2cccc(C(F)(F)F)c2)CC1)c1ccc(F)cc1,normalized growth,[1],0.832 (active)
same,normalized growth,[2],1.01
same,normalized growth,[3],0.974
same,normalized growth,[4],0.851 (active)
same,normalized growth,[5],1.03
same,normalized growth,[6],0.985
same,normalized growth,[7],0.818 (active)
same,normalized growth,[8],0.961
same,normalized growth,[9],1.05
same,normalized growth,[10],1.13 [resistant] (active)
same,normalized growth,"locus YNL322C, strain KRE1, active compounds read low",0.882 (active)
same,normalized growth,[11],1.04
OC1(c2ccc(Cl)c(C(F)(F)F)c2)CCN(CCCC(c2ccc(F)cc2)c2ccc(F)cc2)CC1,normalized growth,"locus YAL021C, strain ccr4, active compounds read low",0.0667 (active)
same,normalized growth,"locus YAL026C, strain drs2, active compounds read low",0.0627 (active)
same,normalized growth,"locus YAL030W, strain snc1, active compounds read low",0.0597 (active)
same,normalized growth,"locus YBL061C, strain skt5, active compounds read low",0.0677 (active)
same,normalized growth,"locus YBR009C, strain hhf1, active compounds read low",0.0608 (active)
same,normalized growth,"locus YBR023C, strain chs3, active compounds read low",0.0682 (active)
same,normalized growth,"locus YBR171W, strain sec66, active compounds read low",0.0917 (active)
same,normalized growth,"locus YBR231C, strain swc5, active compounds read low",0.0658 (active)
same,normalized growth,"locus YBR279W, strain paf1, active compounds read low",0.218 (active)
same,normalized growth,"locus YCL011C, strain gbp2, active compounds read low",0.0588 (active)
same,normalized growth,"locus YCL016C, strain dcc1, active compounds read low",0.0739 (active)
same,normalized growth,"locus YCL061C, strain MRC1, active compounds read low",0.394 (active)
same,normalized growth,"locus YCL069W, strain vba3, active compounds read low",0.101 (active)
same,normalized growth,"locus YCR088W, strain abp1, active compounds read low",0.0838 (active)
same,normalized growth,"locus YDL005C, strain med2, active compounds read low",0.0778 (active)
same,normalized growth,"locus YDL040C, strain nat1, active compounds read low",0.109 (active)
same,normalized growth,"locus YDR001C, strain nth1, active compounds read low",0.0892 (active)
same,normalized growth,"locus YDR069C, strain doa4, active compounds read low",0.0704 (active)
same,normalized growth,"locus YDR137W, strain rgp1, active compounds read low",0.111 (active)
same,normalized growth,"locus YDR159W, strain sac3, active compounds read low",0.0866 (active)
same,normalized growth,"locus YDR195W, strain ref2",0.0989 (active)
same,normalized growth,"locus YDR297W, strain sur2, active compounds read low",0.0586 (active)
same,normalized growth,"locus YDR334W, strain swr1, active compounds read low",0.0861 (active)
same,normalized growth,"locus YDR335W, strain msn5, active compounds read low",0.0657 (active)
same,normalized growth,"locus YDR392W, strain spt3, active compounds read low",0.0888 (active)
same,normalized growth,"locus YEL003W, strain gim4, active compounds read low",0.0558 (active)
same,normalized growth,"locus YEL037C, strain rad23, active compounds read low",0.0879 (active)
same,normalized growth,"locus YEL061C, strain CIN8 (second series), active compounds read low",0.0952 (active)
same,normalized growth,"locus YER015W, strain faa2, active compounds read low",0.0667 (active)
same,normalized growth,"locus YER016W, strain bim1, active compounds read low",0.0765 (active)
same,normalized growth,"locus YER111C, strain swi4, active compounds read low",0.14 (active)
same,normalized growth,"locus YER155C, strain BEM2 (second series), active compounds read low",0.468 (active)
same,normalized growth,"locus YFR010W, strain ubp6, active compounds read low",0.0981 (active)
same,normalized growth,"locus YGL167C, strain pmr1, active compounds read low",0.0793 (active)
same,normalized growth,"locus YGL173C, strain kem1, active compounds read low",0.0739 (active)
same,normalized growth,"locus YGL227W, strain vid30, active compounds read low",0.188 (active)
same,normalized growth,"locus YGL240W, strain doc1, active compounds read low",0.317 (active)
same,normalized growth,"locus YGL253W, strain hxk2, active compounds read low",0.0755 (active)
same,normalized growth,"locus YHR013C, strain ard1, active compounds read low",0.148 (active)
same,normalized growth,"locus YHR027C, strain rpn1, active compounds read low",0.067 (active)
same,normalized growth,"locus YHR030C, strain SLT2, active compounds read low",0.952
same,normalized growth,"locus YHR079C, strain IRE1, active compounds read low",0.965
same,normalized growth,"locus YHR142W, strain chs7, active compounds read low",0.0949 (active)
same,normalized growth,"locus YJL092W, strain hpr5, active compounds read low",0.105 (active)
same,normalized growth,"locus YJL095W, strain BCK1 (second series), active compounds read low",0.0578 (active)
same,normalized growth,"locus YJL095W, strain BCK1, active compounds read low",0.972
same,normalized growth,"locus YJL115W, strain asf1, active compounds read low",0.485 (active)
same,normalized growth,"locus YJL129C, strain trk1, active compounds read low",0.0811 (active)
same,normalized growth,"locus YJL154C, strain vps35, active compounds read low",0.0686 (active)
same,normalized growth,"locus YJL164C, strain tpk1, active compounds read low",0.0638 (active)
same,normalized growth,"locus YJL166W, strain qcr8, active compounds read low",0.0607 (active)
same,normalized growth,"locus YJR066W, strain TOR1, active compounds read low",0.931
same,normalized growth,"locus YKL160W, strain elf1, active compounds read low",0.348 (active)
same,normalized growth,"locus YKR026C, strain gcn3, active compounds read low",0.132 (active)
same,normalized growth,"locus YKR091W, strain srl3, active compounds read low",0.0942 (active)
same,normalized growth,"locus YLL001W, strain dnm1, active compounds read low",0.0836 (active)
same,normalized growth,"locus YLL026W, active compounds read low",0.0586 (active)
same,normalized growth,"locus YLL041C, strain sdh2, active compounds read low",0.0615 (active)
same,normalized growth,"locus YLR027C, strain aat2, active compounds read low",0.0571 (active)
same,normalized growth,"locus YLR113W, strain HOG1, active compounds read low",0.946
same,normalized growth,"locus YLR221C, strain rsa3, active compounds read low",0.061 (active)
same,normalized growth,"locus YLR258W, strain gsy2, active compounds read low",0.0676 (active)
same,normalized growth,"locus YLR262C, strain YPT6 (second series), active compounds read low",0.0931 (active)
same,normalized growth,"locus YLR320W, strain mms22, active compounds read low",0.141 (active)
same,normalized growth,"locus YLR342W, strain FKS1, active compounds read low",0.0657 (active)
same,normalized growth,"locus YLR357W, strain rsc2, active compounds read low",0.321 (active)
same,normalized growth,"locus YLR370C, strain arc18, active compounds read low",0.0708 (active)
same,normalized growth,"locus YLR384C, strain iki3, active compounds read low",0.127 (active)
same,normalized growth,"locus YML120C, strain ndi1, active compounds read low",0.057 (active)
same,normalized growth,"locus YMR058W, strain fet3, active compounds read low",0.0807 (active)
same,normalized growth,"locus YMR125W, strain sto1, active compounds read low",0.164 (active)
same,normalized growth,"locus YMR129W, active compounds read low",0.0603 (active)
same,normalized growth,"locus YMR205C, strain PFK2, active compounds read low",0.0884 (active)
same,normalized growth,"locus YMR231W, strain pep5, active compounds read low",0.0664 (active)
same,normalized growth,"locus YNL071W, strain lat1, active compounds read low",0.0627 (active)
same,normalized growth,"locus YNL183C, strain NPR1, active compounds read low",0.935
same,normalized growth,"locus YNL209W, strain ssb2, active compounds read low",0.0684 (active)
same,normalized growth,"locus YNL248C, strain rpa49, active compounds read low",0.196 (active)
same,normalized growth,"locus YNL322C, strain KRE1 (second series), active compounds read low",0.479 (active)
same,normalized growth,"locus YNR049C, strain mso1, active compounds read low",0.12 (active)
same,normalized growth,"locus YOR001W, strain rrp6, active compounds read low",0.0677 (active)
same,normalized growth,"locus YOR070C, strain gyp1, active compounds read low",0.0739 (active)
same,normalized growth,"locus YOR080W, strain dia2, active compounds read low",0.196 (active)
same,normalized growth,"locus YOR083W, strain WHI5, active compounds read low",0.0883 (active)
same,normalized growth,"locus YOR106W, strain vam3, active compounds read low",0.0691 (active)
same,normalized growth,"locus YOR231W, strain MKK1, active compounds read low",0.981
same,normalized growth,"locus YOR265W, strain rbl2, active compounds read low",0.0702 (active)
same,normalized growth,"locus YOR270C, strain vph1, active compounds read low",0.127 (active)
same,normalized growth,"locus YOR290C, strain snf2, active compounds read low",0.104 (active)
same,normalized growth,"locus YPL051W, strain arl3, active compounds read low",0.0821 (active)
same,normalized growth,"locus YPL078C, strain atp4, active compounds read low",0.216 (active)
same,normalized growth,"locus YPL106C, strain sse1, active compounds read low",0.0967 (active)
same,normalized growth,"locus YPL240C, strain hsp82, active compounds read low",0.0596 (active)
same,normalized growth,"locus YPL256C, strain CLN2, active compounds read low",0.936
COc1ccccc1N1CCN(CCN(C(=O)c2ccc(F)cc2)c2ccccn2)CC1,normalized growth,[1],0.995
same,normalized growth,[2],1.01
same,normalized growth,[3],1
same,normalized growth,"locus YDR150W, strain NUM1, active compounds read low",0.999
same,normalized growth,[4],1.02
same,normalized growth,[5],1.01
same,normalized growth,[6],1.01
same,normalized growth,"locus YJR075W, strain HOC1, active compounds read low",1.01
same,normalized growth,[7],0.993
same,normalized growth,"locus YNL128W, strain TEP1, active compounds read low",1
same,normalized growth,[8],1.01
same,normalized growth,"locus YNL175C, strain NOP13, active compounds read low",1.01
same,normalized growth,[9],0.998
same,normalized growth,[10],1
same,normalized growth,[11],1.01
same,normalized growth,"locus YPL055C, strain LGE1, active compounds read low",1.01
same,normalized growth,"locus YPL241C, strain CIN2, active compounds read low",1
